From PubChem BioAssay
The list is not random: actives were taken first. Their share in the collection is about 1.2%.
GALK inh – qHTS Assay for Inhibitors of Human Galactokinase (GALK); Purified GALK, Kinase-Glo residual ATP luminescence; 270,000 compounds, 0.007% hits; Potency, µM (doses to about 57.5 µM), for inactives: top-dose activity change, negative = inhibition, actives largely listed as inhibitors; AID 1868, 2009; P51570
Target sequence (P51570 whole entry, looked up): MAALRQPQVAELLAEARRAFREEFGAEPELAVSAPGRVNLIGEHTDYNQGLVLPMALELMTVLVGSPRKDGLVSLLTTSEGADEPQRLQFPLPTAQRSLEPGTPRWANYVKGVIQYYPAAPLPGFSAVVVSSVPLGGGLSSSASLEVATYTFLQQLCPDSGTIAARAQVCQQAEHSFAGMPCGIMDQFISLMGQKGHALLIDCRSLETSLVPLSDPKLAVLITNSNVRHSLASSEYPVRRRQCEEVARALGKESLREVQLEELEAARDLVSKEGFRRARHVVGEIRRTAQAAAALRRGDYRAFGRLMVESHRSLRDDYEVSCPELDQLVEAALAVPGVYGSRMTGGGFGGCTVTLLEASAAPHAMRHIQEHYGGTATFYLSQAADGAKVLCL
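The enzyme phosphorylates galactose (100 uM) using ATP (35 uM); inhibition is detected as higher residual ATP, quantified by bioluminescence after 1 h reaction at room temperature, pH 8.0.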
rTrxR1 inhibitor – qHTS Assay for Inhibitors of Mammalian Selenoprotein Thioredoxin Reductase 1 (TrxR1): qHTS; Thioredoxin reductase 1, cytoplasmic (Rattus norvegicus), O89049; AID 588453, 2011; 390,000 compounds, 1% hits; recombinant rTrxR1, NADPH fluorescence consumption, selenite substrate; Potency, µM (doses to about 114 µM), without a hit: top-dose activity change, negative = inhibition, actives largely listed as inhibitors; note: nearly all actives have a fitted effect of over 65% in size
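Rat TrxR1 (90 nM in the dispensed reagent) was pre-reduced with 400 uM NADPH for 5 min at room temperature, then incubated with compound for 15 min. After 400 uM selenite was added, NADPH fluorescence (Ex 340/Em 450 nm) was followed for 8 min.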
TrxR1 substrate – qHTS Assay for Substrates of Mammalian Selenoprotein Thioredoxin Reductase 1 (TrxR1): qHTS; purified TrxR1 substrate turnover, NADPH consumption readout; Potency, µM (titrated, usually from 114 µM), inactives show at the highest dose activity change, negative = substrate turnover; 390,000 compounds, 0.01% hits; note: nearly all actives have a fitted effect of over 50% in size
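Rat TrxR1, dispensed at 90 nM, was prereduced with 400 uM NADPH (final) for 5 min at ~22 deg C, then incubated with compound 15 min before 400 uM selenite. A first-read NADPH fluorescence drop versus no-compound background flagged substrates.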
NPSR antag – qHTS Assay for Antagonists of the Neuropeptide S Receptor: cAMP Signal Transduction | 220,000 compounds, 1% hits | CHO-NPSR cells, cAMP TR-FRET, antagonist mode | Potency, µM (top dose mostly 38.3 µM), inactives show at the highest dose activity change, negative = inhibition, usual class: inhibitors; note: nearly all actives have a fitted effect of over 50% in size
Active calls of the source: *; u = inconclusive; x = no result shown; [ ] = remark or other dose. Calls come from the whole dose curve; as a rule, active = well fitted curve in the direction sought with a large enough effect; inconclusive = small, poorly fitted or top-dose-only effect, or another doubt; inactive = no such curve, though single readings can be large; an effect the other way counts as inactive or inconclusive. % is set by controls: 0 for no effect and ±100 for the full control effect; potency is the fitted concentration of half-maximal effect.

SMILES | GALK inh | rTrxR1 inhibitor | TrxR1 substrate | NPSR antag
O=C(O)c1cccc(Cn2c(Cl)c(/C=N/NC(=O)c3ccccc3)sc2=O)c1 | -4% | -40% | -13% | -11%[46.1 µM]
Cc1ccc(Cn2cnc3c(cnn3C(C)(C)C)c2=O)cc1F | x | 17% | -3% | x
Cc1ccc2oc(-c3ccc(NC(=O)COc4ccccc4)cc3O)nc2c1 | x | 65% | 238% | x
COc1cc2cncnc2cc1OCCCCC(N)=O | x | 10% | 5% | x
Cc1c(Cl)cccc1NC(CC(=O)c1ccccc1)C(=O)OCC(=O)c1cccs1 (stereo unspecified) | -5% | 40µM* | -8% | -15%[46.1 µM]
OC(CNCCC1C=Nc2ccccc21)Cn1c2ccc(Cl)cc2c2cc(Cl)ccc21 (stereo unspecified) | -3% | 8% | 4% | 10µM*
O=C1C[C@@H](c2ccccc2Cl)N1S(=O)(=O)c1ccccc1[N+](=O)[O-] | x | -2% | -3% | x
O=C(CC(Nc1cccc(Cl)c1Cl)C(=O)O)c1ccccc1 (stereo unspecified) | -3% | 40µM* | 2% | -12%
O=C(/C=C/Sc1ccc(C(F)(F)F)cn1)c1ccccc1 | x | 1.3µM* | 0% | -49%
CCOc1ccc(C(NC(C)=O)c2ccc(OC)c(OC)c2)cc1 (stereo unspecified) | 1% | 17%[57.1 µM] | 1%[57.1 µM] | 8%
Cc1ccc(-n2c(-c3ccc(Br)cc3)c[n+]3c2CCc2ccc4cccnc4c2-3)cc1 | -6% | -15% | 5% | 10µM*
CCN1C(=O)C2(C(C(=O)c3ccc(C)o3)=C(O)C(=O)N2CCCN2CCOCC2)c2ccccc21 (stereo unspecified) | -1% | u | 7% | -8%[46.1 µM]
CCCC(=O)N1c2ccccc2C(=C2SC(C(=O)OC)=C(C(=O)OC)S2)C(=S)C1(C)C | 2% | -17% | -7% | -55%
O=C1c2cccc3c([N+](=O)[O-])ccc(c23)C(=O)N1c1nccs1 | -4% | u | 6%[57.1 µM] | 10µM*
NC(=O)C1CCN(C2=C(NS(=O)(=O)c3ccccc3)C(=O)c3ccccc3C2=O)CC1 | 1% | 14% | 1% | 11%[7.67 µM]
NS(=O)(=O)C#Cc1ccccc1 | x | 4.7µM* | 20%[57.1 µM] | x
COc1ccc(N=Cc2sc(O)c3ccccc23)cc1 | -1% | -10% | -14% | 13µM*
CC(=O)c1cccc(OCc2cc(C(=O)N(C)Cc3ccc(C)o3)no2)c1 | 3% | 3.5µM* | -3% | x
NC(=O)c1ccsc1NC(=O)CCS(=O)(=O)c1ccc(Cl)cc1 | x | 18µM* | 8%[57.1 µM] | x
COC(=O)c1cccc(Cn2c(Cl)c(/C=N/Nc3ccccc3C)sc2=O)c1 | 0% | 22µM* | -13% | -42%
COc1cccc(C(=O)Nc2ccc(NC(C)=O)cc2)c1 | 1% | 23% | 8% | -1%[46.1 µM]
Clc1ccc(/C=C/c2ccc3ccccc3n2)cc1Cl | x | u | -4% | x
O=C(CCl)Nc1ccccc1C(=O)c1ccccc1 | 6% | 20µM* | -10% | -16%
CCCCn1cnc2c(Sc3c([N+](=O)[O-])ncn3C)nc(N)nc21 | x | 2.8µM* | -6% | x
Cc1csc(C)[n+]1CCC1CCCCC1 | x | 18% | 1% | x
SMILES | GALK inh | rTrxR1 inhibitor | TrxR1 substrate | NPSR antag
CC(C)Oc1ccc(C(=O)CCN2CCCCC2)cc1 | -2% | u | 4% | -1%[46.1 µM]
CS(=O)(=O)c1ccc(C(=O)OCC(=O)Nc2cccnc2Cl)cc1[N+](=O)[O-] | x | 2.5µM* | 3% | x
CC(C)(C)NS(=O)(=O)c1ccc(CCC(=O)NCc2ccco2)cc1 | 3% | u | 5% | -1%[46.1 µM]
Cn1c(=O)c2cc(C(=O)N3CCN(c4cccc(C(F)(F)F)c4)CC3)sc2c2ccccc21 | x | 26% | 6% | x
CCCCCc1cc[n+](CC(=O)c2ccccc2)cc1 | x | 2% | 10%[0.0914 µM] | x
C=CCC(O)(CCN1CCCCC1)c1ccccc1 (stereo unspecified) | 1% | 5%[57.1 µM] | 10%[57.1 µM] | -7%[46.1 µM]
Cc1ccc(CN(C)C(=O)c2ccc3c(c2)NC(=O)CS3)o1 | 0% | 18µM* | -2% | -9%
CC1=NOC(=O)/C1=C\c1ccc(-c2cc(Cl)ccc2Cl)o1 | -14% | 16µM* | 10% | 10µM*
C=CCN1C=C2C(=O)C(C)(OC(=O)c3ccc(OC)cc3)C(=O)C(c3ccco3)=C2C=C1CCCC (stereo unspecified) | -1% | 7.1µM* | 12%[57.1 µM] | -32%
C=C1[C@@H](O)CN(Cc2ccc(OC)cc2)S1(=O)=O | x | u | 10% | x
Cc1cc2cc(CNC(=O)c3ccc(Br)o3)ccc2n1C | 2% | 8.9µM* | 10%[57.1 µM] | -18%
Cc1ccc(CNC(=O)CN(C)S(=O)(=O)c2ccc(Br)s2)cc1 | x | -4% | -5% | x
CCn1cc(C(=O)NCC2CCCO2)c(=O)c2cc(S(=O)(=O)N3CCCCCC3)ccc21 (stereo unspecified) | -1% | -3% | -1% | 3.2µM*
C#CCSc1nncn1C(=O)/C=C/c1ccccc1 | x | 22µM* | 6% | -11%[46.1 µM]
C#C[C@]1(O)CCC2C3CCC4=CC(=O)CC[C@@H]4C3CC[C@@]21C (stereo partly specified) | x | 10% | 3% | x
c1nc(SSc2ncc3n[nH]nc3n2)nc2n[nH]nc12 | x | u | -24% | x
O=C(CCS(=O)(=O)c1ccccc1)N1CCCc2ccccc21 | -2% | 71µM* | 0% | x
Cc1ccc(C(=S)NCS(=O)(=O)c2ccc(C)cc2)cc1 | -5% | u | 9% | 0%[46.1 µM]
COc1cc(NS(=O)(=O)c2cc(Br)cc3c2N(C(=O)C2CC2)CC3)cc(OC)c1 | x | 15%[57.1 µM] | 6%[57.1 µM] | x
O=C(CCN1CCOCC1)c1ccc(Br)cc1 | 3% | 0.45µM* | 12%[57.1 µM] | -17%
Cc1cccc(CSc2cccc3cccnc23)c1 | 0% | -24%[57.1 µM] | 15% | 3.2µM*
O=C(Nc1ccccc1)NN(C(=O)CCl)c1ccccc1 | -1% | 7.9µM* | 6% | x
O=C1C2C3C=CC(O3)C2C(=O)N1CC(O)c1ccccc1 (stereo unspecified) | -2% | 50µM* | 5% | 1%[46.1 µM]
N#CC1=C(S)N(c2ccccc2)C(c2ccc(-c3cccc(Cl)c3)o2)NC1=O (stereo unspecified) | -7% | 40µM* | -4% | -51%
Cc1ccc(NCc2ccc(O)c3ncccc23)cc1C | 0% | 2µM* | 5% | -12%
O=C(CN1C(=O)CSc2ccc(S(=O)(=O)N3CCCC3)cc21)Nc1cccc(Cl)c1 | x | 21% | -8% | x
